In PubChem BioAssay AID376 (PDSP, 2006):
The whole screen tested about 2,000 compounds, of which about 250 (12%) were called active. This is one part of a sample in which actives are shown more often than they occur. No stated cut-off is given here; in the data, active means hERG blockade below about -20% or above about 20%; inactive means in between.

Each compound was assayed against Voltage-gated inwardly rectifying potassium channel KCNH2 (Homo sapiens) (UniProt Q12809) (assay: modulators of KCNH2 ion channel function, cellular (AID 376;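 further: 0% = buffer alone and 100% = reference blocker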)). Conditions: hERG-expressing cells, channel activity single-concentration screen; concentration not given here.
Voltage-gated inwardly rectifying potassium channel KCNH2 (Homo sapiens), sequence (Q12809 whole entry, looked up): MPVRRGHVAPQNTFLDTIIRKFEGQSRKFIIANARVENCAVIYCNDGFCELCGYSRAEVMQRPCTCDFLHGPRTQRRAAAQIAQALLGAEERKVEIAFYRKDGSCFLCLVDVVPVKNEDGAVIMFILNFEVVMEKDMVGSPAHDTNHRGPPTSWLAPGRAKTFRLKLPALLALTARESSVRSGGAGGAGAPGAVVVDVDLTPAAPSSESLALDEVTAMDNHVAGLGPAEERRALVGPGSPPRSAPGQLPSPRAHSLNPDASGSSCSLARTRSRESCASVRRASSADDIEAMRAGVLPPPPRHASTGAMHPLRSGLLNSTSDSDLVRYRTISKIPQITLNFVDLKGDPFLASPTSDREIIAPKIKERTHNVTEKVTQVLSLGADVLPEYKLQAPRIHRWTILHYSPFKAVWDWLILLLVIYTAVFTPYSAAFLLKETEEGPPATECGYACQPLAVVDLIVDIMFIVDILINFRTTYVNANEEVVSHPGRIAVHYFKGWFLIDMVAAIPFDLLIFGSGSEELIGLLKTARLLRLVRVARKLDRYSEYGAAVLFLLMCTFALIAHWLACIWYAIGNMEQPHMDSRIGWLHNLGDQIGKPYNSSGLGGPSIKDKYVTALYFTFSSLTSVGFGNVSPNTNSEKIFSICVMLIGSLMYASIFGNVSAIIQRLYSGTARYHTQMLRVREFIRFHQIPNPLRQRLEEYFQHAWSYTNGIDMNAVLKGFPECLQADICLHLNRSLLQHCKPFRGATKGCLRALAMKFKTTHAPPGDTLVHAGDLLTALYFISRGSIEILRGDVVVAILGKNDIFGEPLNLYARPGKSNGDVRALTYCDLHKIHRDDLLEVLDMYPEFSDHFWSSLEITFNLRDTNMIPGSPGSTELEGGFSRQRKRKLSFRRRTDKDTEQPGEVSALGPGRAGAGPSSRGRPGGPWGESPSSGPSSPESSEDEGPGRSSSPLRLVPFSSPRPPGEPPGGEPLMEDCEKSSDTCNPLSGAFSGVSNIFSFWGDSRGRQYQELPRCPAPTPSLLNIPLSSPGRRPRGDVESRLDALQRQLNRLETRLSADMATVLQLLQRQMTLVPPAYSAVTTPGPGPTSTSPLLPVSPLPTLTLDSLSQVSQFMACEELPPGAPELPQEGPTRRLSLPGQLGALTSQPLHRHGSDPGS
In the case of `O=S(=O)(O)c1cc(N=Nc2cccc3ccccc23)c(O)c2ncccc12`, the hERG blockade is reported as 10.6% (inactive). `O=C(O)CCCc1ccc2ccc3ccccc3c2c1` was tested, and the hERG blockade was 8.7% (inactive). `NC(Cc1ccnnc1)C(=O)O` (configuration not stated) was tested, and the hERG blockade was -0.431% (inactive). For `Clc1ccc2c(NC3CCC(N4CCCCC4)CC3)ccnc2c1` (configuration not stated), the hERG blockade was 53.4% (active). For `CC1CCC2C(C)C3C(CC4C5CC=C6CC(O)CCC6(C)C5CC(O)C43C)N2C1` (configuration not stated), the hERG blockade was -3.2% (inactive). For `CC[N+](C)(CC)CCN1C(=O)c2ccccc2S1(=O)=O`, the hERG blockade was -0.137% (inactive). `OCc1ccncc1.OCc1ccncc1.[Cl][Pt]([Cl])([Cl])[Cl]` was tested, and the hERG blockade was 1.38% (inactive). In the case of `O=C(O)c1ccccc1C1c2ccccc2Oc2ccccc21`, the hERG blockade is reported as 12.2% (inactive). `CC(=O)C(C(c1ccccc1)N1CCOCC1)N1CCOCC1` (configuration not stated) was tested, and the hERG blockade was -3.85% (inactive). `O=C(CC(C(=O)O)N1CCOCC1)c1ccccc1` (configuration not stated) was tested, and the hERG blockade was 7.79% (inactive). `OCCNc1ncnc2nc[nH]c12` was tested, and the hERG blockade was 3.32% (inactive). `CC(C)c1cc(CN(C)C)c(O)c(C(C)(C)C)c1` was tested, and the hERG blockade was 13.4% (inactive). `Nc1nc(N)nc(CCCCc2nc(N)nc(N)n2)n1` was tested, and the hERG blockade was 8.11% (inactive). `O=C1C2C3C=CC(C2C(=O)N1CN1CCSCC1)C1C2C(=O)N(CN4CCSCC4)C(=O)C2C31` (configuration not stated) was tested, and the hERG blockade was 7.62% (inactive). With `Nc1ccccc1SCc1csc(-c2ccc(Cl)cc2)n1` the hERG blockade was 4.83% (inactive). `Cc1ccc(S(=O)(=O)NCc2cccc([N+](=O)[O-])c2)cc1` was tested, and the hERG blockade was 14.6% (inactive). `CN1C2CCC1CC(OC(c1ccccc1)c1ccccc1)C2` (configuration not stated) was tested, and the hERG blockade was 44.2% (active). In the case of `N=C(N)SCc1ccc(Cl)cc1Cl` (tested in a mixture with another compound), the hERG blockade is reported as 30.7% (active). `Cc1ccc(S(=O)(=O)OC2CCN(C)CC2)cc1` was tested, and the hERG blockade was -11.1% (inactive). In the case of `c1ccc(CCc2cccnc2)nc1`, the hERG blockade is reported as 5.71% (inactive). In the case of `Cc1noc(NC(=O)Nc2ccccc2F)c1C#N`, the hERG blockade is reported as 2.22% (inactive). With `O=C1CN2CCN(CC2)CC(=O)Nc2ccc(cc2)S(=O)(=O)c2ccc(cc2)NC(=O)CN2CCN(CC2)CC(=O)Nc2ccc(cc2)S(=O)(=O)c2ccc(cc2)N1` the hERG blockade was 6.34% (inactive). `Cc1cc(N2CCOCC2)nc2ccc(Cc3ccc4nc(N5CCOCC5)cc(C)c4c3)cc12` was tested, and the hERG blockade was 42.1% (active). `NC(N)=NN=Cc1ccc(O)c(C(=O)O)c1` was tested, and the hERG blockade was 7.85% (inactive). `NCCNS(=O)(=O)c1ccc(N)cc1` was tested, and the hERG blockade was 2.62% (inactive). `O=C(O)C(C1NCCS1)N1Cc2ccccc2C1` (configuration not stated) was tested, and the hERG blockade was -7.98% (inactive). In the case of `O=C(O)c1ccccc1CN1CCCC(C(=O)O)C1` (configuration not stated), the hERG blockade is reported as -4.8% (inactive). With `CC(=O)Nc1ccc2c(c1)C(=Nc1ccc(C(=O)O)cc1)c1ccccc1-2` the hERG blockade was 19.5% (inactive). For `O=[N+]([O-])c1ccc(NN=C2c3ccccc3Cc3ccccc32)c([N+](=O)[O-])c1`, the hERG blockade was 8.87% (inactive). In the case of `S=C(CSc1ccccc1)Nc1cccc2ccccc12`, the hERG blockade is reported as -7.05% (inactive). With `Cc1ccc(N2CCN(CCC(=O)O)CC2)cc1` the hERG blockade was -0.109% (inactive). `CC(CCC(=O)O)(c1cc(Br)c(O)c(Br)c1)c1cc(Br)c(O)c(Br)c1` was tested, and the hERG blockade was 5.39% (inactive). For `CC(=O)Nc1nc(NC(C)=O)c2[nH]c(CO)nc2n1`, the hERG blockade was 0.0402% (inactive). `O=C1c2ccccc2C(=O)N1CCCSc1ccccc1` was tested, and the hERG blockade was 23.2% (active). `CC(C)(C)C1CCC2(CC1)CCN(CCCN1CCOCC1)CC2` was tested, and the hERG blockade was 36.7% (active). `Oc1cccc2ccc(SSc3ccc4cccc(O)c4n3)nc12` was tested, and the hERG blockade was 0.631% (inactive). `O=[N+]([O-])c1ccc(C(Nc2ccccc2)c2ccc3cccnc3c2O)cc1` (configuration not stated) was tested, and the hERG blockade was 11.2% (inactive). With `O=C(O)c1cc(N=Cc2ccccc2O)cc(C(=O)O)c1` the hERG blockade was -2.64% (inactive). `CC(C)Cn1cnc2c(SCc3ccccn3)nc(N)nc21` was tested, and the hERG blockade was -2.95% (inactive). For `O=C(O)CC(=Cc1ccco1)C(=O)O`, the hERG blockade was -9.17% (inactive). With `CC(N)C(C)Cc1ccccc1` (configuration not stated) the hERG blockade was 8.67% (inactive). With `O=[N+]([O-])c1ccc2c(c1)S(=O)c1ccccc1-2` (configuration not stated) the hERG blockade was 13.4% (inactive). In the case of `Cc1cc(Cl)ccc1Nc1sc(C(=O)c2cc3cc(Cl)ccc3o2)c(N)c1C#N`, the hERG blockade is reported as 24% (active). With `COc1cc(C2SCCCCCCCCCCSC(c3ccc(O)c(OC)c3)SCCCCCCCCCCS2)ccc1O` (configuration not stated) the hERG blockade was 2.15% (inactive). With `Cc1ccc(S(=O)(=O)N=Nc2c(O)[nH]c3cc(O)c(C(=O)O)cc23)cc1` the hERG blockade was -2.22% (inactive). In the case of `CC12CCC(=O)C=C1CCC1C2CCC2(C)C(C(=O)Cn3cnc4c(=S)nc[nH]c43)CCC12` (configuration not stated), the hERG blockade is reported as 12.1% (inactive). `Oc1c(Cl)cc(CN(Cc2cc(Cl)c(O)c(Cl)c2)C2CCCCC2)cc1Cl` was tested, and the hERG blockade was 1.49% (inactive). In the case of `CC(=NO)c1ccc2cc(Br)c3ccccc3c2c1`, the hERG blockade is reported as 61.6% (active). With `O=S(=O)(O)c1ccc2c(N=Nc3c(O)ccc4ccccc34)cccc2c1` the hERG blockade was 49.9% (active). With `c1ccc(B2OCC(C3OB(c4ccccc4)OC4COB(c5ccccc5)OC43)O2)cc1` (configuration not stated) the hERG blockade was 2.69% (inactive). `Cc1cc2ccc(OC(=O)c3ccc(N=C(N)N)cc3)cc2oc1=O` was tested, and the hERG blockade was 13.7% (inactive). In the case of `COc1ccc(NC(=S)Nc2ccccc2)cc1`, the hERG blockade is reported as 3.26% (inactive). With `CC12CCC3c4ccc(O)cc4CCC3C1CC(=NO)C2O` (configuration not stated) the hERG blockade was -10.7% (inactive). With `O=C(O)CCC1(C(=O)O)CCC(=O)c2ccccc21` (configuration not stated) the hERG blockade was 6.22% (inactive). For `Oc1ccc2ccccc2c1C=Cc1ccc2c(Br)cc(Br)c(O)c2n1`, the hERG blockade was 11% (inactive). In the case of `OC1COC(OCc2ccccc2)C(O)C1O` (configuration not stated), the hERG blockade is reported as -4.05% (inactive). With `CC(C)C(N)(C(=O)O)c1ccccc1` (configuration not stated) the hERG blockade was -5.81% (inactive). With `CC1(c2ccccc2)OC2CC3C4CCC5=CC(=O)C=CC5(C)C4(F)C(O)CC3(C)C2(C(=O)CO)O1` (configuration not stated) the hERG blockade was 6.41% (inactive). For `Cc1ccc2ccccc2c1CSc1nc(N)nc2c1ncn2CC(C)C`, the hERG blockade was 13.9% (inactive). `O=C(CSc1ncnc2nc[nH]c12)c1ccccc1` was tested, and the hERG blockade was -4.94% (inactive). In the case of `CN(C)CCCCN1CCc2c(n(C)c3ccccc23)C1=O`, the hERG blockade is reported as -2.05% (inactive). With `CC1CCCC(CC(=O)O)(CC(=O)O)C1` (configuration not stated) the hERG blockade was -3.65% (inactive). With `CSc1ccc2c(c1)N(CCCN(C)C)c1ccccc1S2` the hERG blockade was 90.6% (active). With `C[N+](C)(C)c1nc(N)nc2c1ncn2C1OC(CO)C(O)C1O` (configuration not stated) the hERG blockade was 13.1% (inactive). For `Nc1c(S(=O)(=O)O)cc(S(=O)(=O)O)c2ccc(N=Nc3ccccc3)c(O)c12`, the hERG blockade was 11.9% (inactive). In the case of `COc1ccc2cc(C(=O)CCC(=O)O)ccc2c1`, the hERG blockade is reported as -0.161% (inactive). `CN=C(N)N=C(N)Nc1cc2ccccc2c2ccccc12` was tested, and the hERG blockade was -54.4% (active). With `CN(C)CCCC1c2ccccc2Oc2ccc(C(F)(F)F)cc21` (configuration not stated) the hERG blockade was 32.9% (active). For `O=C1C(=O)c2ccccc2C(O)=C1C(C1=C(O)c2ccccc2C(=O)C1=O)c1ccc(Cl)cc1`, the hERG blockade was 17.5% (inactive). `CC(C)(COC1CC2CCC1(C)C2(C)C)[N+](=O)[O-]` (configuration not stated) was tested, and the hERG blockade was -4.38% (inactive). For `CC(C)Cn1cnc2c(Sc3c([N+](=O)[O-])ncn3C)nc(N)nc21`, the hERG blockade was 4.65% (inactive). In the case of `COc1ccc(-c2csc3c2-n2cccc2C3=O)cc1`, the hERG blockade is reported as 22.6% (active). `CC(C)c1ccccc1S(=O)c1ccccc1C(C)(C)O` (configuration not stated) was tested, and the hERG blockade was -9.35% (inactive). With `c1cncc(CSc2ncnc3nc[nH]c23)c1` the hERG blockade was -11.9% (inactive). `CN(N=O)c1ccc(C=Cc2ccnc3ccccc23)cc1` was tested, and the hERG blockade was 18.7% (inactive). For `Nc1nc2nc3c(nc2c(=O)[nH]1)CN(c1ccc(C(=O)O)cc1)C3=O`, the hERG blockade was -6.18% (inactive). In the case of `NC(CSC(=O)c1ccccc1)C(=O)O` (configuration not stated), the hERG blockade is reported as 8.51% (inactive). In the case of `COc1cc2c(cc1OC)C(CCN)=NCC2`, the hERG blockade is reported as 26.9% (active). In the case of `O=C(O)c1ccc(C(=O)c2ccccc2C(=O)O)cc1C(=O)O`, the hERG blockade is reported as 1.52% (inactive). In the case of `COc1c2c(c3c(c1CCC(=O)O)OC(C)(C)C=C3)OC(C)(C)C=C2`, the hERG blockade is reported as -28.9% (active). `N=C(N)C(N=Nc1ccccc1)C(=N)N` (configuration not stated) was tested, and the hERG blockade was 14.2% (inactive). For `Clc1ccc(-c2noc(CN3CCCCC3)n2)cc1`, the hERG blockade was -11.3% (inactive). With `NCCCc1c(-c2ccccc2)nc(N)[nH]c1=O` the hERG blockade was -2.69% (inactive). In the case of `CCCC1c2c(ccc3ccccc23)Oc2ccc3ccccc3c21`, the hERG blockade is reported as 16.8% (inactive). With `NS(=O)(=O)c1cc2c(cc1Cl)=NC(CCC(=O)O)=NS=2(=O)O` the hERG blockade was -4.14% (inactive). With `N=C(N)SCc1cccc2c(=O)cc(-c3ccccc3)oc12` the hERG blockade was 44.3% (active). In the case of `O=C(O)c1ccccc1C(=O)c1ccc2c(c1)Cc1ccccc1-2`, the hERG blockade is reported as -16.1% (inactive). For `CN(C)CCCNc1ncnc2nc[nH]c12`, the hERG blockade was 3.18% (inactive). With `CN(C)CCCN1CCC2(CCC(C(C)(C)C)CC2)CC1` the hERG blockade was 11.2% (inactive). With `CN(C)CCCSc1nc2ccccc2[nH]1` the hERG blockade was -13.7% (inactive). For `COc1cc(C)cc2c(-c3c(O)cc(O)c4c3CC(C)NC4C)cc(-c3cc(-c4c(O)cc(O)c5c4CC(C)NC5C)c4cc(C)cc(OC)c4c3O)c(O)c12` (configuration not stated), the hERG blockade was 22.2% (active). In the case of `CCC(C)(C)c1ccc(Oc2cccc(C(=O)O)c2)cc1`, the hERG blockade is reported as -10.7% (inactive). For `Cc1c2cnccc2c(C)c2c1c1ccccc1n2CCOC(=O)c1ccccc1`, the hERG blockade was 17.4% (inactive). For `CCOc1ccccc1C=C(C#N)C(N)=O`, the hERG blockade was -12.6% (inactive). With `CN(C)CCCN1c2ccccc2Sc2ccc3ccccc3c21` the hERG blockade was 112% (active). `O=C(O)c1ccncc1.O=C(O)c1ccncc1.[Cl][Pt]([Cl])([Cl])[Cl]` was tested, and the hERG blockade was 16.7% (inactive). In the case of `OCC1OC(O)C(N=Cc2ccc3c(c2)OCO3)C(O)C1O` (configuration not stated), the hERG blockade is reported as -14.8% (inactive). For `N=C(CC(=O)Nc1ccccn1)c1ccccc1`, the hERG blockade was -21.8% (active). For `[O-][N+](CCO)(CCO)c1ncnc2nc[nH]c12`, the hERG blockade was 13% (inactive). For `O=c1c[n+](CCCC[n+]2cc(=O)o[nH]2)[nH]o1`, the hERG blockade was -2.64% (inactive). In the case of `CSc1ccc(NC(=O)C2CCCCC2C(=O)O)cc1` (configuration not stated), the hERG blockade is reported as 10.7% (inactive). With `CCN(Cc1cc(Cl)cc(C)c1O)Cc1c(O)ccc2ccccc12` the hERG blockade was 13% (inactive). `COC(=O)c1cc(-c2ccc3ccccc3c2)[nH]c(=O)c1C#N` was tested, and the hERG blockade was 2.57% (inactive). In the case of `COc1ccc2c(c1)[n+]([O-])c(C(C)=NNC(N)=S)c(C)[n+]2[O-]`, the hERG blockade is reported as -7.37% (inactive). For `CC1CC2C3CCC4=CC(=O)C=CC4(C)C3(Cl)C(Cl)CC2(C)C1(O)C(=O)COP(=O)(O)O` (configuration not stated), the hERG blockade was 10.3% (inactive). `CN(C)CCCN1c2ccc3ccccc3c2Sc2cccc(Cl)c21` was tested, and the hERG blockade was 30.4% (active). In the case of `CC1CCN(CC(=O)N2c3ccccc3Sc3cc4ccccc4cc32)CC1`, the hERG blockade is reported as 14% (inactive).
